Test results: article PMC7862700, “An all-to-all approach to the identification of sequence-specific readers for epigenetic DNA modifications on cytosine”

What was measured:
Test in all cases: DAPPL (digital affinity profiling via proximity ligation, sequencing); 10 mM Tris-HCl pH 7.5, 50 mM NaCl, 1 mM DTT, 4% glycerol, room temperature, 30 min; GST-TFs on glutathione beads, 16-mer random dsDNA library, 0.1% formaldehyde crosslink after washing; high values mean tight binding
Conditions in all cases: protein: recombinant; tags: N-terminal GST; dsDNA, one strand shown
FEV = target: T1, FEV (Homo sapiens, UniProt Q99581 1-238)
T1 sequence: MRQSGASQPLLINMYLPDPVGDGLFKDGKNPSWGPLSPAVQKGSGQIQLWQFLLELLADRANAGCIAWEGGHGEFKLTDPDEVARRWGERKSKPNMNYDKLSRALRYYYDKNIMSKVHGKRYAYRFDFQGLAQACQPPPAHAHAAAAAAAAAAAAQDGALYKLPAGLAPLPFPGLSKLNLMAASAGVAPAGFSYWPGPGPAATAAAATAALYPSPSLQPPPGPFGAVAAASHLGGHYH
Procedure, shortened: (§1)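 Binding signal is given per hexamer as its read frequency for a factor divided by its frequency in the tag-only sample. GST-fused human transcription factors were expressed in yeast, captured on glutathione beads, barcoded with DNA and pooled with that sample, then incubated with 200 nmole of a 16-mer random double-stranded DNA library in Tris/NaCl/DTT/glycerol buffer for 30 min at room temperature. The pools were then washed, crosslinked, proximity-ligated, amplified by PCR and sequenced on an Illumina NextSeq500.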

ETV5 = ETV5 (Homo sapiens, UniProt P41161 1-510)
Chain of ETV5 (P41161 whole entry): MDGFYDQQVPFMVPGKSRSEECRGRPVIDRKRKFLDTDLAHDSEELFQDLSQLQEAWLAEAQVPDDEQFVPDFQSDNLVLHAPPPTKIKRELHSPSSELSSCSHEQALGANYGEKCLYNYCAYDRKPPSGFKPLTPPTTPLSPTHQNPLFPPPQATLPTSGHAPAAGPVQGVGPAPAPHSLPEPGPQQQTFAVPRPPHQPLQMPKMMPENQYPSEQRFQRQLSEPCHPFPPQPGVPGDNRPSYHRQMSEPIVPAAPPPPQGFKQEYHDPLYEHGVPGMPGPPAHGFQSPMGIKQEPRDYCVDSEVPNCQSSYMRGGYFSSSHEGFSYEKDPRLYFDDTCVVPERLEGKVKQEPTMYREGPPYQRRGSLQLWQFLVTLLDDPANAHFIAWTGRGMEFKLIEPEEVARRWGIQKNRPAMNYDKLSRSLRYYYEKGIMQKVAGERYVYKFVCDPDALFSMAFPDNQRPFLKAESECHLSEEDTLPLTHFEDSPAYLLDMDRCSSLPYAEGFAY
Procedure, shortened: as §1

SPIC = target: T2, SPIC (Homo sapiens, UniProt Q8N5J4 1-248)
T2 sequence: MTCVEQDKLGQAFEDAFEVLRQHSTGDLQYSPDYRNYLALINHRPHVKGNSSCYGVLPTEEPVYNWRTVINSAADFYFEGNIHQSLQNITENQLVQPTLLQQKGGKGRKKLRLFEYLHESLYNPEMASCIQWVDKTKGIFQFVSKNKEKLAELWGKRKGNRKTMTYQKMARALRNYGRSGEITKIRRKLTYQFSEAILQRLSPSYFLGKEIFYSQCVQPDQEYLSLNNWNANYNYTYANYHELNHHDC
Procedure, shortened: as §1

ELF4 = ELF4 (Homo sapiens, UniProt Q99607 1-663)
Chain of ELF4 (Q99607 whole entry): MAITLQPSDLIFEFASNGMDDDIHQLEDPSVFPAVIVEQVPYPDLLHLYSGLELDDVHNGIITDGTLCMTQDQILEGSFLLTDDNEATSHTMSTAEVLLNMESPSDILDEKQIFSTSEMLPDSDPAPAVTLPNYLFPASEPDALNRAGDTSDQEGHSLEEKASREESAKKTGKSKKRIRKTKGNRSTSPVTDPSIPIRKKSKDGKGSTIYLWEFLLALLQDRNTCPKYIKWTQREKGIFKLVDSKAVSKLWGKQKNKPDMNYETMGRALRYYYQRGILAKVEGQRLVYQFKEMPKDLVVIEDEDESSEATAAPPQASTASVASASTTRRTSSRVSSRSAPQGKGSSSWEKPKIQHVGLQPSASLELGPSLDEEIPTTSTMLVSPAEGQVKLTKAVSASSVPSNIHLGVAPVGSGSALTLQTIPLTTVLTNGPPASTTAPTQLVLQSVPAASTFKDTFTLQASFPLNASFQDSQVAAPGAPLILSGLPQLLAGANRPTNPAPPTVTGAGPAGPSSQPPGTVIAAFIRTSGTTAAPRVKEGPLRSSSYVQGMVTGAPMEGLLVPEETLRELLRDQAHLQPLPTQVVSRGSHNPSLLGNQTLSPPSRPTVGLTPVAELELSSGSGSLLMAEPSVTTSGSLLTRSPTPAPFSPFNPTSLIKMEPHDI
Procedure, shortened: as §1

ELK4 = target: T3, ELK4 (Homo sapiens, UniProt P28324-2 1-405)
T3 sequence: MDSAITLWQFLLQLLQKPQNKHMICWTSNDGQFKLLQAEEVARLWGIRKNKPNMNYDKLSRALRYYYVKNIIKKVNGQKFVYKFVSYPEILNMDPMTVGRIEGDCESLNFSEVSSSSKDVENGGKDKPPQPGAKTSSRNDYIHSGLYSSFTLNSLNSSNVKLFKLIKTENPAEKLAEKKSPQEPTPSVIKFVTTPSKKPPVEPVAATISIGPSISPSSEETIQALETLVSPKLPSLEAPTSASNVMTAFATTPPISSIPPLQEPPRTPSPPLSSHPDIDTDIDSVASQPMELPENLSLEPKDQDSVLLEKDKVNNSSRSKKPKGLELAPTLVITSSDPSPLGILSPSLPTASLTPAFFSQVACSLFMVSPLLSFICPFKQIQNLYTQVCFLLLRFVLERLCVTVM
Procedure, shortened: as §1

ETV2 = target: T4, ETV2 (Homo sapiens, UniProt O00321 1-342)
T4 sequence: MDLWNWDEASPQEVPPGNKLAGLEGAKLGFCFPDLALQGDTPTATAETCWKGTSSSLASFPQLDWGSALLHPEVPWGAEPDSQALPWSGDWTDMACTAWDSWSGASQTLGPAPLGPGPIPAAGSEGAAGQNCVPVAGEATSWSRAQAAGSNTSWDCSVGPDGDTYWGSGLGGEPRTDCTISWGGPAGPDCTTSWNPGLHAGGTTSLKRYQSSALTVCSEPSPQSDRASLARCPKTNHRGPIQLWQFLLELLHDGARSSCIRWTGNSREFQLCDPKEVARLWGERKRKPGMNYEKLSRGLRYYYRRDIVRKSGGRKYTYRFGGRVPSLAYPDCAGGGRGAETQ
Procedure, shortened: as §1

ELF3 = target: T5, ELF3 (Homo sapiens, UniProt P78545 1-371)
T5 sequence: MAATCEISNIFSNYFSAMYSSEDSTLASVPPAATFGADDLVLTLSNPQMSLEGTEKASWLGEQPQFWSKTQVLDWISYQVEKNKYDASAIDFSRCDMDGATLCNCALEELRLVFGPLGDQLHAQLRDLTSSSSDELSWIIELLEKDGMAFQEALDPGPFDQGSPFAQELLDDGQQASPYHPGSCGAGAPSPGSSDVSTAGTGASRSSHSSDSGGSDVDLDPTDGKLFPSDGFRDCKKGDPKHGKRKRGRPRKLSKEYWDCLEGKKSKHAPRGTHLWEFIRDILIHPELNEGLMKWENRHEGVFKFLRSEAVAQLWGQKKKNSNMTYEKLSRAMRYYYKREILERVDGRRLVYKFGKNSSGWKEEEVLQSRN
Procedure, shortened: as §1

ETV1 = ETV1 (Homo sapiens, UniProt P50549 1-477)
Chain of ETV1 (P50549 whole entry): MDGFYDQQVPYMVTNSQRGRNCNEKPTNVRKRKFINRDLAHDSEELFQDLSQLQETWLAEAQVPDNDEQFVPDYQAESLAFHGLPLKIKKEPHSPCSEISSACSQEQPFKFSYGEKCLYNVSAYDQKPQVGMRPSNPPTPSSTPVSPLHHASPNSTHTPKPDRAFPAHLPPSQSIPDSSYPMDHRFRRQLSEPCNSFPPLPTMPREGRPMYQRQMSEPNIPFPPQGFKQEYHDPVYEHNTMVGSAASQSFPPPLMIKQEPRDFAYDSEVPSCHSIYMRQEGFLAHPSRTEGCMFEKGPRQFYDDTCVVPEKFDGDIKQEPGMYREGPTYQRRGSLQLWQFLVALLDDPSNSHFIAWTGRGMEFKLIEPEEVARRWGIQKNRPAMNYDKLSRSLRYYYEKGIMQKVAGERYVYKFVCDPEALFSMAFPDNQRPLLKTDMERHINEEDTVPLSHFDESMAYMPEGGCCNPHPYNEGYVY
Procedure, shortened: as §1

ERF = target: T6, ERF (Homo sapiens, UniProt P50548 1-548)
T6 sequence: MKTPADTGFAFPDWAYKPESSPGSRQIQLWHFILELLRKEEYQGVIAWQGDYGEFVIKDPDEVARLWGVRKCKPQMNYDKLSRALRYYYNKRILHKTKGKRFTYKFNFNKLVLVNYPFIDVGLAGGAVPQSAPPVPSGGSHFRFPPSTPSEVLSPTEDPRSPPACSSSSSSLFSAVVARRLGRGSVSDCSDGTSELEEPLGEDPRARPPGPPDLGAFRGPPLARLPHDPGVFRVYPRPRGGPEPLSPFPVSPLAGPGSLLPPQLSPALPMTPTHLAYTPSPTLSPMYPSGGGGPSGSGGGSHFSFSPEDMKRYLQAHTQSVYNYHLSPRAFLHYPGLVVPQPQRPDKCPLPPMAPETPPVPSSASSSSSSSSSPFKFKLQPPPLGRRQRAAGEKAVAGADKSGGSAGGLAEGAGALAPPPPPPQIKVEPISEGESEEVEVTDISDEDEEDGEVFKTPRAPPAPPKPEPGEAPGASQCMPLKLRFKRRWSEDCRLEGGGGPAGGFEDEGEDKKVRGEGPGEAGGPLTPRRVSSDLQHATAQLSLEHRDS
Procedure, shortened: as §1

ETV3L = target: T7, ETV3L (Homo sapiens, UniProt Q6ZN32 1-361)
T7 sequence: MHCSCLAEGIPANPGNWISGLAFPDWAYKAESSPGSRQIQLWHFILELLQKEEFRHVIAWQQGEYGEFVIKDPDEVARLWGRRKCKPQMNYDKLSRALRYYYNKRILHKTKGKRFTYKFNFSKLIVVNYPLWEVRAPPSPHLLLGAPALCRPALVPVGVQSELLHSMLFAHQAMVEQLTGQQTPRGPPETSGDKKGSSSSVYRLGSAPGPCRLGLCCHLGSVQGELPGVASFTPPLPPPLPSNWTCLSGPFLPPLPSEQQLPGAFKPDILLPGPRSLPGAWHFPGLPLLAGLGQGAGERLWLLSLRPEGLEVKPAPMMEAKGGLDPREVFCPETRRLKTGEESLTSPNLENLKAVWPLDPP
Procedure, shortened: as §1

ETS2 = target: T8, ETS2 (Homo sapiens, UniProt P15036 1-469)
T8 sequence: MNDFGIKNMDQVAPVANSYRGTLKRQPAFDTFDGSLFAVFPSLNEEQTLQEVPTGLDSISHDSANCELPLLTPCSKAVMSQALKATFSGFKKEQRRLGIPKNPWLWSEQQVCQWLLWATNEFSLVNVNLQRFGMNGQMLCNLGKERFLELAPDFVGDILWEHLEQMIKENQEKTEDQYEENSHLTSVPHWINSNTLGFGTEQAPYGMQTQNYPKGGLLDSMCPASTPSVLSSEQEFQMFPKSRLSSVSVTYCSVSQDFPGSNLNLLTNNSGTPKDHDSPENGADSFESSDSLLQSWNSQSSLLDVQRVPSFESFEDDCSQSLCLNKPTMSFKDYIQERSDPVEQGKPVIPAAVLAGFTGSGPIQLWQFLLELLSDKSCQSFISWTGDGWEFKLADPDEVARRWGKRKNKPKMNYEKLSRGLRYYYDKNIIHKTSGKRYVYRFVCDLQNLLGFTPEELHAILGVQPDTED
Procedure, shortened: as §1

SPDEF = target: T9, SPDEF (Homo sapiens, UniProt O95238 1-335)
T9 sequence: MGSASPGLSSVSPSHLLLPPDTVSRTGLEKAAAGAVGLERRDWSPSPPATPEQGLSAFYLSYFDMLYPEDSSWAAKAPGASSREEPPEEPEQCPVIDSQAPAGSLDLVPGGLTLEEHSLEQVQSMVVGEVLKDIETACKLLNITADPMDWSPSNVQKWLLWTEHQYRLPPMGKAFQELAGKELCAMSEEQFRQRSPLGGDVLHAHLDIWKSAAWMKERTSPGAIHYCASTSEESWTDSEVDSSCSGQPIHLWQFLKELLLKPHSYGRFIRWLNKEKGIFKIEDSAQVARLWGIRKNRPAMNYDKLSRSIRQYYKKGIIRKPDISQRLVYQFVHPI
Procedure, shortened: as §1

ETV7 = target: T10, ETV7 (Homo sapiens, UniProt Q9Y603 1-341)
T10 sequence: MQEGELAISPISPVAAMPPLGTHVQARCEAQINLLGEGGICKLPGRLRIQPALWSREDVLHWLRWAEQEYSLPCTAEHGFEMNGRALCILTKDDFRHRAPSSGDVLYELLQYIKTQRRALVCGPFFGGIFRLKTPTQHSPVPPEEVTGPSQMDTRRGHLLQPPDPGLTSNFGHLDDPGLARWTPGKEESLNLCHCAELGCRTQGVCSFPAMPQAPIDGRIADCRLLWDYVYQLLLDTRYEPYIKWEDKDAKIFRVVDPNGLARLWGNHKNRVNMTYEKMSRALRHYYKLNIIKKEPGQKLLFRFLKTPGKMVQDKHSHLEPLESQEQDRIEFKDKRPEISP
Procedure, shortened: as §1

ELF5 = target: T11, ELF5 (Homo sapiens, UniProt Q9UKW6-2 1-255)
T11 sequence: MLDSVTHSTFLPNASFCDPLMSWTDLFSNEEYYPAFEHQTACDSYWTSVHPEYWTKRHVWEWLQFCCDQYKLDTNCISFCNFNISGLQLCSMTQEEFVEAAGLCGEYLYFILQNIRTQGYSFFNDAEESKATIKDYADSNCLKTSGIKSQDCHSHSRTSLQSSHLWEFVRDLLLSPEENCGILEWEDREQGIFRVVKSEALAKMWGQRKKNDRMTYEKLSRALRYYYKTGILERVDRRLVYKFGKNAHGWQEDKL
Procedure, shortened: as §1

ETV3 = target: T12, ETV3 (Homo sapiens, UniProt P41162-2 1-143)
T12 sequence: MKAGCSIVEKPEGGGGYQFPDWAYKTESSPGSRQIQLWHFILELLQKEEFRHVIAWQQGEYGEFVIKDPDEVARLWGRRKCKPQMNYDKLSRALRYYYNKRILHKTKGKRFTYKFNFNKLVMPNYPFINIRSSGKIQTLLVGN
Procedure, shortened: as §1

ETV6 = ETV6 (Homo sapiens, UniProt P41212 1-452)
Chain of ETV6 (P41212 whole entry): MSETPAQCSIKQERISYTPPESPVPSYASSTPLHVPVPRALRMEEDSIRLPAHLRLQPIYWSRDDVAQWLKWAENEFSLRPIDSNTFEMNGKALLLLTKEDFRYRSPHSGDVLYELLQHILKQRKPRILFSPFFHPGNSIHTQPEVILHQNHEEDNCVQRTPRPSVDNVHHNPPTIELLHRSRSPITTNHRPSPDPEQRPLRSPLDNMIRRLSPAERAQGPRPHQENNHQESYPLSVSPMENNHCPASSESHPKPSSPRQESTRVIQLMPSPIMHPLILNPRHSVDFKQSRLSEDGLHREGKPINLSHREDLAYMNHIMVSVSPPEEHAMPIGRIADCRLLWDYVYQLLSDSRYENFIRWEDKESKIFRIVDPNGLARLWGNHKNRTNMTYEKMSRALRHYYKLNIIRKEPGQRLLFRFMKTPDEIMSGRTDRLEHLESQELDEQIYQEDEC
Procedure, shortened: as §1

Row | Sequence | binding signal (FEV) | binding signal (ETV5) | binding signal (SPIC) | binding signal (ELF4) | binding signal (ELK4) | binding signal (ETV2) | binding signal (ELF3) | binding signal (ETV1) | binding signal (ERF) | binding signal (ETV3L) | binding signal (ETS2) | binding signal (SPDEF) | binding signal (ETV7) | binding signal (ELF5) | binding signal (ETV3) | binding signal (ETV6)
1 | GATGTC | 1.59 fold enrichment (6-mer frequency, TF over GST control) | 1.37 fold enrichment (6-mer frequency, TF over GST control) | 1.23 fold enrichment (6-mer frequency, TF over GST control) | 1.24 fold enrichment (6-mer frequency, TF over GST control) | 1.15 fold enrichment (6-mer frequency, TF over GST control) | 1.24 fold enrichment (6-mer frequency, TF over GST control) | 1.25 fold enrichment (6-mer frequency, TF over GST control) | 1.3 fold enrichment (6-mer frequency, TF over GST control) | 1.29 fold enrichment (6-mer frequency, TF over GST control) | 1.31 fold enrichment (6-mer frequency, TF over GST control) | 1.33 fold enrichment (6-mer frequency, TF over GST control) | 1.53 fold enrichment (6-mer frequency, TF over GST control) | 1.27 fold enrichment (6-mer frequency, TF over GST control) | 1.42 fold enrichment (6-mer frequency, TF over GST control) | 1.32 fold enrichment (6-mer frequency, TF over GST control) | 1.21 fold enrichment (6-mer frequency, TF over GST control)
2 | CCCCCG | 1.2 fold enrichment (6-mer frequency, TF over GST control) | 1.08 fold enrichment (6-mer frequency, TF over GST control) | 1.14 fold enrichment (6-mer frequency, TF over GST control) | 1.18 fold enrichment (6-mer frequency, TF over GST control) | 1.16 fold enrichment (6-mer frequency, TF over GST control) | 1.03 fold enrichment (6-mer frequency, TF over GST control) | 1.22 fold enrichment (6-mer frequency, TF over GST control) | 1.04 fold enrichment (6-mer frequency, TF over GST control) | 1.17 fold enrichment (6-mer frequency, TF over GST control) | 1.13 fold enrichment (6-mer frequency, TF over GST control) | 1.06 fold enrichment (6-mer frequency, TF over GST control) | 1.13 fold enrichment (6-mer frequency, TF over GST control) | 1.05 fold enrichment (6-mer frequency, TF over GST control) | 1.07 fold enrichment (6-mer frequency, TF over GST control) | 1.22 fold enrichment (6-mer frequency, TF over GST control) | 1.12 fold enrichment (6-mer frequency, TF over GST control)
3 | CACTGT | 1.09 fold enrichment (6-mer frequency, TF over GST control) | 1.1 fold enrichment (6-mer frequency, TF over GST control) | 1.19 fold enrichment (6-mer frequency, TF over GST control) | 1.15 fold enrichment (6-mer frequency, TF over GST control) | 1.17 fold enrichment (6-mer frequency, TF over GST control) | 1.25 fold enrichment (6-mer frequency, TF over GST control) | 1.04 fold enrichment (6-mer frequency, TF over GST control) | 1.11 fold enrichment (6-mer frequency, TF over GST control) | 1.16 fold enrichment (6-mer frequency, TF over GST control) | 1.09 fold enrichment (6-mer frequency, TF over GST control) | 1.13 fold enrichment (6-mer frequency, TF over GST control) | 1.11 fold enrichment (6-mer frequency, TF over GST control) | 1.13 fold enrichment (6-mer frequency, TF over GST control) | 1.12 fold enrichment (6-mer frequency, TF over GST control) | 1.12 fold enrichment (6-mer frequency, TF over GST control) | 1.05 fold enrichment (6-mer frequency, TF over GST control)
